Assay results from PubChem BioAssay AID1159580 (chemical genetic matrix, 2015).
Values joined by “and” are separate entries in the source; they are usually repeats but may differ in a detail not shown here. Equal values may be shown once. Screen size: about 5,500 compounds; about 2,000 (36%) were called active. Not shown: some 18% with an inconclusive outcome. Rule as the data show it: active = normalized growth mostly below about 0.91 (no sharp cut-off); inconclusive = no clear call, values can overlap the other calls; inactive = mostly above about 0.92. The list shows a part of the results.

Assay: chemical genetic growth profiling, strain panel (AID 1159580);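 also: tested at 20 µM; growth read once vehicle control cultures reached saturation at 30 °C; 1 = growth at the plate median or of vehicle wells; lower values mean less growth of the strain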
Conditions: S. cerevisiae deletion strains, growth OD

Measured: normalized growth

Clc1cccc(Cl)c1NC1=NCCN1
inactive: locus YAL021C, strain ccr4, hits give low values 0.973 | locus YAL026C, strain drs2, hits give low values 1.01 | locus YAL030W, strain snc1, hits give low values 0.993 | locus YAL040C, strain CLN3, hits give low values 0.999 | locus YBL061C, strain skt5, hits give low values 0.972 | locus YBR009C, strain hhf1, hits give low values 1 | locus YBR021W, strain FUR4, hits give low values 1.03 | locus YBR023C, strain chs3, hits give low values 0.983 | locus YBR171W, strain sec66, hits give low values 0.977 | locus YBR229C, strain ROT2, hits give low values 0.999 | locus YBR231C, strain swc5, hits give low values 0.998 | locus YBR279W, strain paf1, hits give low values 1.01 | locus YCL011C, strain gbp2, hits give low values 0.96 | locus YCL016C, strain dcc1, hits give low values 0.962 | locus YCL029C, strain bik1, hits give low values 1.02 | locus YCL061C, strain MRC1, hits give low values 0.989 | locus YCL069W, strain vba3, hits give low values 0.991 | locus YCR088W, strain abp1, hits give low values 0.992 | locus YDL005C, strain med2, hits give low values 0.996 | locus YDL035C, strain GPR1, hits give low values 1.02 | locus YDL040C, strain nat1, hits give low values 1.01 | locus YDL074C, strain BRE1, hits give low values 1.03 | locus YDL101C, strain DUN1, hits give low values 1.02 | locus YDL134C, strain PPH21, hits give low values 1.01 | locus YDL185W, strain tfp1, hits give low values 1.01 | locus YDL192W, strain arf1, hits give low values 1.02 | locus YDR001C, strain nth1, hits give low values 0.972 | locus YDR069C, strain doa4, hits give low values 0.992 | locus YDR101C, strain arx1, hits give low values 1.03 | locus YDR137W, strain rgp1, hits give low values 0.959 | locus YDR150W, strain NUM1, hits give low values 1.01 | locus YDR159W, strain sac3, hits give low values 1.01 | locus YDR162C, strain NBP2, hits give low values 1.01 | locus YDR195W, strain ref2 0.994 | locus YDR297W, strain sur2, hits give low values 0.98 | locus YDR318W, strain mcm21, hits give low values 1.02 | locus YDR334W, strain swr1, hits give low values 0.954 | locus YDR335W, strain msn5, hits give low values 0.973 | locus YDR388W, hits give low values 1.01 | locus YDR392W, strain spt3, hits give low values 0.904 | locus YDR502C, strain sam2, hits give low values 1.03 | locus YEL003W, strain gim4, hits give low values 0.984 | locus YEL037C, strain rad23, hits give low values 0.999 | locus YEL061C, strain CIN8 (second series), hits give low values 0.988 | locus YEL061C, strain CIN8, hits give low values 1.01 | locus YER002W, strain NOP16, hits give low values 0.99 | locus YER015W, strain faa2, hits give low values 1 | locus YER016W, strain bim1, hits give low values 0.996 | locus YER110C, hits give low values 1.02 | locus YER111C, strain swi4, hits give low values 0.993 | locus YER155C, strain BEM2 (second series), hits give low values 1 | locus YER155C, strain BEM2, hits give low values 1.01 | locus YER167W, strain BCK2, hits give low values 1.01 | locus YFR010W, strain ubp6, hits give low values 0.998 | locus YGL078C, strain dbp3, hits give low values 1.03 | locus YGL086W, strain mad1, hits give low values 1.06 | locus YGL167C, strain pmr1, hits give low values 0.991 | locus YGL173C, strain kem1, hits give low values 0.985 | locus YGL227W, strain vid30, hits give low values 0.992 | locus YGL240W, strain doc1, hits give low values 0.995 | locus YGL248W, strain PDE1, hits give low values 1.03 | locus YGL253W, strain hxk2, hits give low values 0.963 | locus YGR135W, strain pre9, hits give low values 1.04 | locus YGR229C, strain SMI1, hits give low values 0.992 | locus YGR252W, strain gcn5, hits give low values 1.05 | locus YHR013C, strain ard1, hits give low values 0.965 | locus YHR027C, strain rpn1, hits give low values 0.98 | locus YHR030C, strain SLT2, hits give low values 1.01 and 0.969 | locus YHR079C, strain IRE1 (second series), hits give low values 1.02 | locus YHR079C, strain IRE1, hits give low values 0.98 | locus YHR094C, strain hxt1, hits give low values 1.02 | locus YHR129C, strain ARP1, hits give low values 1.01 | locus YHR142W, strain chs7, hits give low values 0.932 | locus YHR200W, strain rpn10, hits give low values 1.02 | locus YIL066C, strain RNR3, hits give low values 1.01 | locus YIL073C, strain SPO22, hits give low values 1.07 | locus YIL125W, strain kgd1, hits give low values 1.02 | locus YIR030C, strain dcg1, hits give low values 1.01 | locus YJL092W, strain hpr5, hits give low values 0.994 | locus YJL095W, strain BCK1 (second series), hits give low values 0.983 | locus YJL095W, strain BCK1, hits give low values 1.04 and 0.975 | locus YJL115W, strain asf1, hits give low values 0.969 | locus YJL129C, strain trk1, hits give low values 0.97 | locus YJL134W, strain LCB3, hits give low values 1.01 | locus YJL154C, strain vps35, hits give low values 0.972 | locus YJL164C, strain tpk1, hits give low values 0.996 | locus YJL166W, strain qcr8, hits give low values 0.953 | locus YJL168C, strain set2, hits give low values 1.02 | locus YJL187C, strain SWE1 (second series), hits give low values 1.03 | locus YJL187C, strain SWE1, hits give low values 1 | locus YJR043C, strain POL32, hits give low values 1.03 | locus YJR066W, strain TOR1, hits give low values 0.996 | locus YJR075W, strain HOC1, hits give low values 1.01 | locus YKL009W, strain mrt4, hits give low values 1.02 | locus YKL068W, hits give low values 1 | locus YKL085W, strain MDH1 (second series), hits give low values 1.06 | locus YKL085W, strain MDH1, hits give low values 1.06 | locus YKL160W, strain elf1, hits give low values 0.951 | locus YKL190W, strain CNB1, hits give low values 1.01 | locus YKR001C, strain vps1, hits give low values 1.01 | locus YKR026C, strain gcn3, hits give low values 0.986 | locus YKR091W, strain srl3, hits give low values 0.982 | locus YLL001W, strain dnm1, hits give low values 0.933 | locus YLL026W, hits give low values 0.986 | locus YLL041C, strain sdh2, hits give low values 1 | locus YLR027C, strain aat2, hits give low values 1.01 | locus YLR039C, strain RIC1, hits give low values 1.01 | locus YLR058C, strain SHM2, hits give low values 1.02 | locus YLR102C, strain apc9, hits give low values 1.01 | locus YLR113W, strain HOG1, hits give low values 0.951 | locus YLR221C, strain rsa3, hits give low values 0.944 | locus YLR258W, strain gsy2, hits give low values 0.985 | locus YLR262C, strain YPT6 (second series), hits give low values 0.974 | locus YLR262C, strain YPT6, hits give low values 0.982 | locus YLR268W, strain sec22, hits give low values 1.02 | locus YLR320W, strain mms22, hits give low values 0.944 | locus YLR330W, strain CHS5, hits give low values 1.01 | locus YLR342W, strain FKS1 (second series), hits give low values 1.01 | locus YLR342W, strain FKS1, hits give low values 0.995 | locus YLR357W, strain rsc2, hits give low values 0.974 | locus YLR370C, strain arc18, hits give low values 0.968 | locus YLR371W, strain rom2, hits give low values 1.01 | locus YLR384C, strain iki3, hits give low values 0.988 | locus YLR418C, strain cdc73, hits give low values 1.05 | locus YML016C, strain PPZ1, hits give low values 1 | locus YML032C, strain rad52, hits give low values 1.02 | locus YML120C, strain ndi1, hits give low values 0.941 | locus YML124C, strain tub3, hits give low values 1.01 | locus YMR058W, strain fet3, hits give low values 0.99 | locus YMR078C, strain ctf18, hits give low values 1.01 | locus YMR125W, strain sto1, hits give low values 0.958 | locus YMR129W, hits give low values 0.999 | locus YMR205C, strain PFK2, hits give low values 0.947 | locus YMR223W, strain ubp8, hits give low values 1.04 | locus YMR231W, strain pep5, hits give low values 0.999 | locus YMR263W, strain SAP30, hits give low values 0.988 | locus YMR307W, strain GAS1, hits give low values 1.09 | locus YNL067W, strain RPL9B, hits give low values 1.05 | locus YNL071W, strain lat1, hits give low values 0.993 | locus YNL175C, strain NOP13, hits give low values 1.01 | locus YNL183C, strain NPR1, hits give low values 0.926 | locus YNL197C, strain WHI3, hits give low values 0.999 | locus YNL209W, strain ssb2, hits give low values 0.991 | locus YNL224C, strain SQS1, hits give low values 1 | locus YNL233W, strain BNI4, hits give low values 1.02 | locus YNL248C, strain rpa49, hits give low values 0.995 | locus YNL250W, strain rad50, hits give low values 1.02 | locus YNL271C, strain bni1, hits give low values 1.02 | locus YNL298W, strain CLA4, hits give low values 1.02 | locus YNL307C, strain MCK1, hits give low values 1.02 | locus YNL322C, strain KRE1 (second series), hits give low values 0.982 | locus YNR049C, strain mso1, hits give low values 0.981 | locus YNR052C, strain pop2, hits give low values 1.02 | locus YOL006C, strain TOP1, hits give low values 1.18 | locus YOL012C, strain htz1 0.754 | locus YOL147C, strain pex11, hits give low values 1.02 | locus YOR001W, strain rrp6, hits give low values 1.04 | locus YOR061W, strain CKA2, hits give low values 1.01 | locus YOR069W, strain VPS5, hits give low values 1.01 | locus YOR070C, strain gyp1, hits give low values 0.996 | locus YOR080W, strain dia2, hits give low values 0.979 | locus YOR083W, strain WHI5 (second series), hits give low values 0.997 | locus YOR083W, strain WHI5, hits give low values 0.957 | locus YOR106W, strain vam3, hits give low values 0.944 | locus YOR136W, strain idh2, hits give low values 1.03 | locus YOR144C, strain elg1, hits give low values 1.01 | locus YOR184W, strain ser1, hits give low values 1.03 | locus YOR231W, strain MKK1, hits give low values 0.989 | locus YOR265W, strain rbl2, hits give low values 1 | locus YOR270C, strain vph1, hits give low values 0.939 | locus YOR290C, strain snf2, hits give low values 0.939 | locus YOR316C, strain cot1, hits give low values 1.02 | locus YPL051W, strain arl3, hits give low values 0.991 | locus YPL055C, strain LGE1, hits give low values 1.04 | locus YPL078C, strain atp4, hits give low values 0.954 | locus YPL106C, strain sse1, hits give low values 0.94 | locus YPL240C, strain hsp82, hits give low values 1 | locus YPL256C, strain CLN2, hits give low values 0.993 | locus YPR119W, strain clb2, hits give low values 1.02 | locus YPR141C, strain kar3, hits give low values 1.01 | locus YPR163C, strain tif3, hits give low values 1.01 | locus YPR167C, strain met16, hits give low values 1.01 | strain wtn01, hits give low values 1.04
